Screening results deposited in PubChem BioAssay by Johns Hopkins Ion Channel Center.
KCNQ2 inh – rat KCNQ2 potassium channel inhibitors, primary screen, cell-based, CHO-K1, FluxOR thallium flux, B-score | Potassium voltage-gated channel subfamily KQT member 2 (Rattus norvegicus), O88943 | 20 min; hits give low values | B-score at 10 µM | actives 1.1% (n = 310,000);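 active means fluorescence ratio B-score at most minus 3 library SDs, with starting brightness B-score within 2 library SDs, cut at about -5.5 in these data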
KCNQ2 enhance – potentiators of rat KCNQ2 potassium channel | B-score at 10 µM | CHO-K1 KCNQ2, FluxOR thallium flux fluorescence; hits give high values | actives 0.54% (n = 310,000);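 active means fluorescence ratio B-score at least 3 SD of library B-scores, with initial fluorescence B-score within 3 of them, cut at about 5.3 in these data; same plate scores as AID 2156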;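 further: B-score of peak minus minimum over baseline fluorescence ratio after K+ and Tl+ stimulus; positive B-score means potentiation of KCNQ2 with more thallium influx and brighter signal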
KCNQ2 block conf – rat KCNQ2 potassium channel inhibitors, confirmation, cell-based, thallium flux | shares compounds with KCNQ2 inh | KCNQ2-expressing cells, inhibition; hits give low values | activity change, negative = inhibition, % at 10 µM | actives 57% (n = 1,000) | AID 493025, 2011
KCNQ1 spec – human KCNQ1 channel inhibition, counter-screen for KCNQ2 inhibitor project, cell-based, FluxOR thallium flux; shares compounds with KCNQ2 inh; KCNQ1-expressing cells, FluxOR thallium flux fluorescence; hits give low values; activity change, negative = inhibition, % at 10 µM; actives 15% (n = 1,000); AID 493026, 2011;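 active means activity change at least 3 SD of negative controls below their mean in both duplicate wells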;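 further: CHO cells stably transfected with KCNQ1 and depolarized by potassium stimulus; peak minus minimum fluorescence over baseline after thallium addition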
Target sequence (P51787 whole entry, looked up): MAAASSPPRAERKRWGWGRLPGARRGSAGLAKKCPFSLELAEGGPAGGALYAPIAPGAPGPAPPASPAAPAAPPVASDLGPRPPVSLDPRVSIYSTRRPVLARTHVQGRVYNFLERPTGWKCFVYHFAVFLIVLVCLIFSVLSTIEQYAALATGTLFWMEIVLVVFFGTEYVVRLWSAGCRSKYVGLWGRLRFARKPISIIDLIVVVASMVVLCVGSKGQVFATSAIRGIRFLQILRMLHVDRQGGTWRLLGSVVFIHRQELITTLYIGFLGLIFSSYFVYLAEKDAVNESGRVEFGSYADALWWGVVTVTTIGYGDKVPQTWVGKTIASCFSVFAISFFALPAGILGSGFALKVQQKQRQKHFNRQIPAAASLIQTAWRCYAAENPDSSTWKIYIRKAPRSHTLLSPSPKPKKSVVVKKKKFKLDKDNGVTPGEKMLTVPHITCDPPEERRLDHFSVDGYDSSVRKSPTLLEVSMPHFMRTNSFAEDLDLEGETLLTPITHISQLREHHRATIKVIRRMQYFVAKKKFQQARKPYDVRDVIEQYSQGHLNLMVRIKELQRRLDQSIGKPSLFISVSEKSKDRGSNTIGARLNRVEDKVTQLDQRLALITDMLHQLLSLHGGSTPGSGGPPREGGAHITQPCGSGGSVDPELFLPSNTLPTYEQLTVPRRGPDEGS
CHO parental ctr – thallium flux change in parental CHO cells, counter-screen for KCNQ2 inhibitor project; shares compounds with KCNQ2 inh; hits give low values; activity change, % at 10 µM; actives 14% (n = 1,000)
KCNQ2 patch conf – rat KCNQ2 channel inhibitors, confirmation, cell-based, automated patch clamp, single concentration; shares compounds with KCNQ2 inh; KCNQ2-expressing cells, automated patch clamp current; calls only at 10 µM; actives 49% (n = 550)
A number is an active result; 0 = inactive; - = no result given; + = active, no number. A selection: hits, their analogues and other compounds. The true share with any hit is near 1.6%. Unless noted, how the calls were made is not given here.

SMILES	KCNQ2 inh	KCNQ2 enhance	KCNQ2 block conf	KCNQ1 spec	CHO parental ctr	others
CCCCN(CCCC)S(=O)(=O)c1ccc(NC(=O)Cc2cccs2)cc1	0	0	-	-	-
Cc1occc1C(=O)Nc1cccc(Cl)c1Cl	0	0	-	-	-
O=C(CSc1nnnn1C1CC2C=CC1C2)Nc1ccc(C(=O)O)cc1 (stereo not given)	0	0	-	-	-
CC1C(=O)N2CCCc3cc(S(=O)(=O)NCc4ccccc4Cl)cc1c32 (stereo not given)	0	-	-	-	-
Nc1ccnc(Oc2ccc(F)cc2)c1	0	-	-	-	-
O=C(COc1ccc2ccccc2c1)NNC(=O)Nc1ccccc1F	0	-	-	-	-
O=C(CSc1ccc(F)cc1)NC12CC3CC(CC(C3)C1)C2	0	-	-	-	-
O=C(NCC(c1ccco1)N1CCc2ccccc2C1)c1cccc(Br)c1 (stereo not given)	-7.9	0	0	0	0
CC(C)CN1C(=O)/C(=C/c2ccco2)NC1=S	0	0	-	-	-
CC(C)(C)c1cc(C(c2cccnc2)N2CCN(CCO)CC2)cc(C(C)(C)C)c1O (stereo not given)	-9.2	0	-26%	0	0	KCNQ2 patch conf=0
CS(=O)(=O)Nc1ccc(-c2cc(/C=C3\SC(N)=NC3=O)c[nH]c2=O)cc1	0	0	-	-	-
Cc1cc(-n2c(C)cc(C(=O)CSc3ccc4c(c3)OCCO4)c2C)no1	-6.9	0	-14%	0	0	KCNQ2 patch conf=+
CCOCCCn1c(SC(C(=O)Nc2cc(C)ccc2C)c2ccccc2)nnc1-c1ccc(Cl)cc1 (stereo not given)	-9.6	0	-24%	0	0	KCNQ2 patch conf=+
Cc1cc(C)n(-c2nc3ccccc3nc2N2CCN(C(=O)c3ccc(Cl)cc3)CC2)n1	-8.41	0	-32.5%	-30.5%	-24.5%	KCNQ2 patch conf=+
Cc1ccc(C)c(OCCC(=O)OCC(=O)Nc2cc(S(=O)(=O)N3CCOCC3)ccc2C)c1	0	0	-	-	-
CC1CCCN(C(=O)C2CCN(c3ncnc4c3nc3n4CCCCC3)CC2)C1 (stereo not given)	0	0	-	-	-
CSCCC(NC(=O)c1ccccc1Br)C(=O)NCC1CCCCC1 (stereo not given)	0	-	-	-	-
CC1C(=O)C(C)C(c2ccc3c(c2)OCO3)NC1c1ccc2c(c1)OCO2 (stereo not given)	0	-	-	-	-
COc1ccc(-c2oc3ccccc3c(=O)c2OCC(=O)O)cc1	0	0	-	-	-
COc1ccc(Cl)cc1C(=O)NC(=S)Nc1ccccc1N1CCOCC1	-12	0	-28%	0	0	KCNQ2 patch conf=+
CCOC(=O)c1cn2nc(-c3ccc(OC)cc3)cc2nc1C1CCN(C(=O)OC(C)(C)C)CC1	-8.58	0	0	0	0
O=C(/C=C/c1ccccc1Cl)Nc1ccccc1	0	-	-	-	-
Cc1ccccc1NC1=C(C(=O)c2ccccc2)N(C)S(=O)(=O)c2ccccc21	-8.1	0	-29%	0	0	KCNQ2 patch conf=+
Cc1cccc(C=Nc2ccc3c4c(cccc24)CC3)c1O	0	-	-	-	-
CCOC(=O)C1(Cc2cccc(OC)c2)CCCN(C(=O)CNC(C)=O)C1 (stereo not given)	0	-	-	-	-
SMILES	KCNQ2 inh	KCNQ2 enhance	KCNQ2 block conf	KCNQ1 spec	CHO parental ctr	others
Fc1ccc(-c2csc(N3CCC(c4ccccc4)C3)n2)cc1 (stereo not given)	-9.5	0	0	0	0
CSc1ncccc1C(=O)NCC(c1cccs1)N1CCOCC1 (stereo not given)	0	0	-	-	-
COc1ccc(NC(=O)c2c3c(nc4ccccc24)CCN(Cc2ccccc2)C3)c(OC)c1	-11.4	0	0	0	0
CC1CCN(C(=S)NC(=O)c2cccc([N+](=O)[O-])c2)CC1	0	0	-	-	-
CC(C)NS(=O)(=O)c1ccc(Oc2ncc(C(F)(F)F)cc2Cl)cc1	0	-	-	-	-
CCOC(=O)c1cnc2c(F)ccc(F)c2c1Sc1ccccc1	-7.6	0	0	0	0
COc1cc(OC)c(OC)cc1CN(C)CC1CCCN(CCc2ccccc2F)C1 (stereo not given)	0	0	-	-	-
Cc1ccc2c(C)c(C(=O)N3CCN(Cc4ccc5c(c4)OCO5)CC3)oc2c1C	-6.9	0	0	0	0
Cc1ccc(-c2nc(-c3nccc4ccccc34)oc2-c2ccccc2)cc1	-9.2	0	-28%	0	0	KCNQ2 patch conf=0
CN(C)S(=O)(=O)c1cccc(NC(=O)c2ccc(OC(F)(F)F)cc2)c1	0	0	-	-	-
O=C(Cc1c(F)cccc1Cl)Nc1ccc(S(=O)(=O)Nc2nccs2)cc1	0	0	-	-	-
Cc1cc(C)nc(NCCCc2ccccc2)n1	0	-	-	-	-
O=C(CN1CCCc2ccccc21)NCc1ccc2c(c1)OCO2	0	-	-	-	-
CCCCCOC(=O)Cn1c(=O)oc2ccccc21	0	-	-	-	-
Cc1ccc(S(=O)(=O)C2(C(=O)N3CCN(c4ccccc4F)CC3)CC2)cc1	0	-	-	-	-
O=C(Nc1ccc([N+](=O)[O-])cn1)c1cc(-c2cccc(Br)c2)nc2ccccc12	0	-	-	-	-
CCOc1ccc(-c2cc(C(=O)Nc3ccc4c(c3)OCCO4)c3ccccc3n2)cc1	-9.1	0	0	0	0
COc1cc(CNCCN2CCOCC2)ccc1OCc1ccc(Cl)cc1	0	0	-	-	-
Cc1cc(CN2CCOCC2)c(O)c(C2(C)CCCCC2)c1	-7.2	0	-19%	0	0	KCNQ2 patch conf=0
CC1CCCC(C)N1C(=O)COC(=O)Cc1ccc(Cl)cc1 (stereo not given)	0	-	-	-	-
CCN(CC)CC#CCOC(c1ccccc1)c1ccccc1	0	-	-	-	-
Cc1ccccc1C(=O)Nc1sc(C)c(C)c1C(=O)c1ccccc1	-9.6	0	-33%	-32%	-27%	KCNQ2 patch conf=0
CCCN(CC(=O)Nc1ccccc1C)C(=O)c1cccc(S(=O)(=O)N2CCN(c3ccccc3)CC2)c1	0	-	-	-	-
CCN1CCN(S(=O)(=O)c2ccc(Cl)c(C(=O)N(C)Cc3cccc(Cl)c3Cl)c2)CC1	-6.9	0	0	0	0
O=C(Nc1cccnc1)c1cc(-c2cccc(Br)c2)nc2ccccc12	-6.7	0	-28%	0	0	KCNQ2 patch conf=0
SMILES	KCNQ2 inh	KCNQ2 enhance	KCNQ2 block conf	KCNQ1 spec	CHO parental ctr	others
CCn1cc(C(=O)NCCC(C)C)c(=O)c2cc(F)c(N3CCN(C)CC3)cc21	0	0	-	-	-
CC(Oc1ccc(Cl)cc1Cl)C(=O)N/N=C1\CCCc2ccccc21 (stereo not given)	-6.7	0	-32%	0	0	KCNQ2 patch conf=+
O=C(OCc1c(F)cccc1Cl)c1cccnc1Cl	0	0	-	-	-
CCN(CC)CCOC(=O)CCc1cccc2ccccc12	0	0	-	-	-
Cc1ccc(SCc2cc(-c3ccc(Cl)cc3)on2)cc1	0	-	-	-	-
COc1ccc(C2/C(=C(/O)c3ccc(C)cc3)C(=O)C(=O)N2CCCN2CCOCC2)cc1 (stereo not given)	0	0	-	-	-
CCCn1nc(C(=O)NNC(=O)CSC(C)C(=O)Nc2cc(C)on2)c2ccccc2c1=O (stereo not given)	0	0	-	-	-
Cn1c(=O)c2c(nc(CN3CCN(C(c4ccccc4)c4ccccc4)CC3)n2CCCO)n(C)c1=O	0	-	-	-	-
